Assay results taken from publication PMC5913336, “True equilibrium measurement of transcription factor-DNA binding affinities using automated polarization microscopy”.

target: T1, Optix (Drosophila melanogaster, UniProt Q95RW8 139-229); assay: FP; 33 mM phosphate pH 7.0, 90 mM NaCl, 0.01% Tween 20, 0.1 mM DTT, 0.5% agarose; room temperature; details: tags: N-GST (pGEX-6P-1, kept); dsDNA, one strand shown
T1 sequence: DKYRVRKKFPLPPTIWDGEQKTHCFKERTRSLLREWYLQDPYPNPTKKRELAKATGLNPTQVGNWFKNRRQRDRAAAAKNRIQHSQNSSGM

Question: How did the binding signal turn out when AGAGTGATAGAT was run?
Answer: 16.1 Kd / Kd of best base at the position

Question: AGACTGATAGCT was tested. Which binding signal did it give?
Answer: 1.06 Kd / Kd of best base at the position

Question: With AGAGTGATACCT as the sequence, how does the binding signal read?
Answer: 2.57 Kd / Kd of best base at the position

Question: AGGGTGATAGCT was tested. Which binding signal did it give?
Answer: 5.49 Kd / Kd of best base at the position

Question: For AGAGTGATAGGT, which binding signal is on record?
Answer: 4.85 Kd / Kd of best base at the position

Question: With AGATTGATAGCT as the sequence, how does the binding signal read?
Answer: 6.38 Kd / Kd of best base at the position

Question: With AGAGTGAGAGCT as the sequence, how does the binding signal read?
Answer: 35.9 Kd / Kd of best base at the position

Question: How did the binding signal turn out when AGAGTGAAAGCT was run?
Answer: 1670 Kd / Kd of best base at the position

Question: With AGAGTTATAGCT as the sequence, how does the binding signal read?
Answer: 25 Kd / Kd of best base at the position

Question: With AGAGTGCTAGCT as the sequence, how does the binding signal read?
Answer: 95.1 Kd / Kd of best base at the position

Question: Which binding signal does the source give for AGAGTGATGGCT here?
Answer: 127 Kd / Kd of best base at the position

Question: AGAGTCATAGCT was tested. Which binding signal did it give?
Answer: 51.6 Kd / Kd of best base at the position

Question: AGAGTGACAGCT was tested. Which binding signal did it give?
Answer: 185 Kd / Kd of best base at the position

Question: For AGAGTGATAGCC, which binding signal is on record?
Answer: 4.04 Kd / Kd of best base at the position

Question: For AGAGTGATATCT, which binding signal is on record?
Answer: 3.39 Kd / Kd of best base at the position

Question: With ACAGTGATAGCT as the sequence, how does the binding signal read?
Answer: 3.68 Kd / Kd of best base at the position

Question: Which binding signal does the source give for AGAGGGATAGCT here?
Answer: 8.18 Kd / Kd of best base at the position

Question: AGAGCGATAGCT was tested. Which binding signal did it give?
Answer: 6.46 Kd / Kd of best base at the position

Question: With AGCGTGATAGCT as the sequence, how does the binding signal read?
Answer: 4.94 Kd / Kd of best base at the position

Question: How did the binding signal turn out when GGAGTGATAGCT was run?
Answer: 2.35 Kd / Kd of best base at the position

Question: With TGAGTGATAGCT as the sequence, how does the binding signal read?
Answer: 4.48 Kd / Kd of best base at the position

Question: With AGAATGATAGCT as the sequence, how does the binding signal read?
Answer: 6.11 Kd / Kd of best base at the position

Question: With AGAGTAATAGCT as the sequence, how does the binding signal read?
Answer: 23.7 Kd / Kd of best base at the position

Question: How did the binding signal turn out when AGAGTGATAGCG was run?
Answer: 7.84 Kd / Kd of best base at the position

Question: For ATAGTGATAGCT, which binding signal is on record?
Answer: 1.01 Kd / Kd of best base at the position

Question: With AGAGTGATCGCT as the sequence, how does the binding signal read?
Answer: 9.37 Kd / Kd of best base at the position

Question: How did the binding signal turn out when AGAGTGGTAGCT was run?
Answer: 39.7 Kd / Kd of best base at the position

Question: For AGAGTGTTAGCT, which binding signal is on record?
Answer: 34.8 Kd / Kd of best base at the position

Question: With AGAGTGATAACT as the sequence, how does the binding signal read?
Answer: 12.1 Kd / Kd of best base at the position

Question: AGAGTGATAGCA was tested. Which binding signal did it give?
Answer: 5.73 Kd / Kd of best base at the position

Question: Which binding signal does the source give for AAAGTGATAGCT here?
Answer: 1.14 Kd / Kd of best base at the position

Question: How did the binding signal turn out when AGTGTGATAGCT was run?
Answer: 6.5 Kd / Kd of best base at the position

Question: With CGAGTGATAGCT as the sequence, how does the binding signal read?
Answer: 5.01 Kd / Kd of best base at the position

target: D (Drosophila melanogaster, UniProt Q24533 127-229); assay: as above; details: tags: N-GST (pGEX-6P-1, kept); dsDNA, one strand shown
Sequence (Q24533 127-229): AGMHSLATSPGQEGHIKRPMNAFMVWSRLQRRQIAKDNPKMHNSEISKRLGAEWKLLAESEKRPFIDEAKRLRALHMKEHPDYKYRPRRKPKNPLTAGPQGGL

Question: How did the binding signal turn out when GACCATTGTTCTTT was run?
Answer: 1.16 Kd / Kd of best base at the position

Question: For GACCATTGTTTTTG, which binding signal is on record?
Answer: 2.05 Kd / Kd of best base at the position

Question: With GGCCATTGTTCTTG as the sequence, how does the binding signal read?
Answer: 1.18 Kd / Kd of best base at the position

Question: With CACCATTGTTCTTG as the sequence, how does the binding signal read?
Answer: 1.12 Kd / Kd of best base at the position

Question: GACCATTATTCTTG was tested. Which binding signal did it give?
Answer: 14.1 Kd / Kd of best base at the position

Question: Which binding signal does the source give for GAACATTGTTCTTG here?
Answer: 10.5 Kd / Kd of best base at the position
